The results in this text go back to article PMC4552634, “A New Set of Chemical Starting Points with Plasmodium falciparum Transmission-Blocking Potential for Antimalarial Drug Discovery” (PLoS ONE, 2015).

The campaign covered roughly 13,000 compounds. About 3,200 (25%) showed an effect of 50% or more. The list shows a part of the results.

The test relates to P. falciparum stage V gametocytes. More on the design: BacTiter-Glo ATP luminescence viability of purified stage V gametocytes in 384-well plates, per cent inhibition versus DMSO. The settings on record: 48 h, 5 µM; inhibitor.
Regarding `O=c1cc(NCCCCNCc2cccc(Br)c2)[nH]c2ccccc12` [TCMDC-139312], the % Inhibition (as a rule, the drop in the measured response relative to a control, in per cent) was -82.6%. The value for `COc1ccc(CCN(C)CCCOc2ccc(NC(=O)COc3cccc4sc5ccccc5c(=O)c34)cc2)cc1OC` [TCMDC-132117] was 17.11%; that for `CN1C(=O)[C@H](NC(=O)[C@@H](Cc2ccccc2)NC(=S)Nc2ccccc2)N=C(c2ccccc2)c2ccccc21` [TCMDC-132115] was 12.99%; that for `O=C(NCCCCN1CCN(c2ccc3c(c2)CCC3)CC1)c1ccc(NC(=O)c2ccc(Cl)cc2)cc1` [TCMDC-138512] was -2.19%. For `FC(F)(F)c1ccc2[nH]c(-c3ccc(-c4ccc(CN5CCN(c6cnccn6)CC5)cc4)s3)nc2c1.O=C(O)C(F)(F)F` [TCMDC-132677], the “% Inhibition” value amounted to 4.163%. The value for `O=C(NCC1CCN(Cc2ccc(F)cc2)C1)c1cc(-c2cccc(C(F)(F)F)c2)cs1` (stereo not drawn) [TCMDC-134481] was 39.58%. For `Cc1ccc(OCCCON2C(N)=NC(N)=NC2(C)C)cc1C` [TCMDC-131650], the “% Inhibition” value is recorded as 7.659%. In the case of `Fc1ccc2nc(Nc3nc(-c4ccccn4)cs3)sc2c1` [TCMDC-125540], the “% Inhibition” value is 71.85%. The value for `O=C(N[C@@H](Cc1ccccc1)[C@H](O)CNC1CCCc2ccccc21)c1cc(C2CCCC2)cc(N2CCCC2=O)c1` (stereo partly drawn) [TCMDC-134656] was -0.2102%; that for `CCCNCc1ccc(-c2ccc(CN(Cc3ccc4c(c3)OCO4)C(=O)Cc3cccnc3)cc2)nc1` [TCMDC-141529] was 106.5%.

For the compound `CC(C)c1ccc(NC(=S)NN=Cc2ccccn2)cc1` [TCMDC-125520], the “% Inhibition” value is 108.1%. The value for `CN(C)c1ccc(-c2nnc(Sc3ccc(C#N)c([N+](=O)[O-])c3)n2Cc2ccco2)cc1` [TCMDC-135611] was 2.069%; that for `Cc1cc(NCCC(=O)NCCOc2ccccc2)nc(NCc2ccccc2C)n1` [TCMDC-134900] was 9.691%; that for `Cc1c(C(=O)Nc2cc(Sc3ccc(F)cc3)cc([N+](=O)[O-])c2)sc2ncn(Cc3ccccc3F)c(=O)c12` [TCMDC-125703] was 1.963%.

On to `CN1CCN(S(=O)(=O)c2cccc(Nc3nccc(N(C)c4ccc5c(c4)nc(NC(=O)c4cccs4)n5C)n3)c2)CC1` [TCMDC-134378], for which the “% Inhibition” value is 79.98%. `CN1CCC(NCc2ccc(-c3ccc(S(=O)(=O)NCc4ccccc4)s3)cc2)CC1` [TCMDC-132231]: the “% Inhibition” value worked out at 68.61%. Turning to `CCN1CCC(N(Cc2ccc(-c3ccc(C(F)(F)F)cc3)cc2)C(=O)Cn2c(SCc3cccc(F)c3F)cc(=O)c3ccccc32)C1` (stereo not drawn) [TCMDC-141301], the “% Inhibition” value turned out to be 106.2%. For the compound `Cc1ccc(C(=O)Nc2ccc(C)c(OC3CCN(CCC(C)C)C3)c2)cc1` (stereo not drawn) [TCMDC-133981], the “% Inhibition” value was found to be -13.13%. The value for `N=c1ccn(CC(=NO)c2ccc(Cl)c(Cl)c2)cc1` [TCMDC-139033] was -35.74%; that for `O=C(Nc1cccc(-c2nn3ccccc3c2-c2ccnc(Nc3cccc(F)c3)n2)c1)C1CCCCC1` [TCMDC-135770] was -93.68%. Take `Cc1cccc2nc(C(=O)Nc3nc(CN4CCC(C)CC4)cs3)cn12` [TCMDC-125340]: the “% Inhibition” value was 11.88%.

With `O=c1ccc(CNc2nc(NCCc3ccccc3)nc3ccc(Cl)cc23)c[nH]1` [TCMDC-136489], the “% Inhibition” value was 35.37%. Turning to `CCN1CCN(CCNc2c3ccccc3nc3ccccc23)CC1.Cl` [TCMDC-137545], the “% Inhibition” value worked out at 85.19%. The value for `COc1ccc(-c2ccc(S(=O)(=O)Nc3cc4c(cc3OC(C)C)CCN(C)CC4)cc2)cc1` [TCMDC-141487] was 10.97%; that for `CCC(ON1C(N)=NC(N)=NC1(C)C)c1ccccc1` (stereo not drawn) [TCMDC-131604] was -12.67%; that for `COc1ccc(CCON2C(N)=NC(N)=NC2(C)C)cc1OC` [TCMDC-131738] was -1.929%. The value for `CN(C)CCNC(=O)N1CCCN(c2ncnc3cc(-c4ccccc4)sc23)CC1` [TCMDC-134389] was -9.14%; that for `COc1cc(NC2CCCC(NCc3cn(S(=O)(=O)c4ccccc4)c4ccccc34)C2)nc2ccccc12` (stereo not drawn) [TCMDC-140505] was 77.87%; that for `O=C(O)C(F)(F)F.O=C1CCCN1CCCNCc1ccc(-c2ccc(-c3nc4cc(F)ccc4[nH]3)cc2)cc1` [TCMDC-132759] was -31.18%. The value for `CCCNCc1ccc(-c2ccc(CN(CCOC)C(=O)c3cccc(C#N)c3)cc2)nc1` [TCMDC-141538] was 90.8%; that for `CC1CCN(CC[C@H]2CCCN2S(=O)(=O)c2cccc(NC(=O)c3ccc(-c4ccc(Cl)cc4)o3)c2)CC1` [TCMDC-141078] was -28.73%; that for `CN=C(N)c1ccc(NC(=O)c2ccc(C(=O)Nc3ccc(C(N)=NC)cc3)cc2)cc1` [TCMDC-137214] was -8.132%. For the compound `Cc1cc(CNC(=O)[C@H](CC2CCCCC2)Nc2ccc(C#N)c3ccccc23)c(C(F)(F)F)o1` [TCMDC-136628], the “% Inhibition” value is listed as -91.12%.

On to `CCN(CCCN1CCCC1)c1cc(C)nc(Nc2ccc(Cl)cc2)n1` [TCMDC-137224], for which the “% Inhibition” value was 44.32%. As for `Cc1cc(-c2cccc3c(NC(=O)N4CCc5cc6nccc(N7CCN8CCC[C@H]8C7)c6cc54)cccc23)cc(C)n1` [TCMDC-139794], the “% Inhibition” value is -14.58%. The value for `COc1ccc(NC(=O)Nc2ccc(-c3ccccc3)cc2)cc1Cn1nc(Cl)c(N2CCCNCC2)cc1=O` [TCMDC-141724] was 21.4%; that for `NCCCNc1nccc(N2CCc3ncnc(Nc4ccc(OCc5cccc(F)c5)c(Cl)c4)c3C2)n1` [TCMDC-135456] was 85.39%; that for `CC1CN(c2ccc(NC(=O)c3ccc(F)cc3)cc2)CCN1Cc1cccc(F)c1` (stereo not drawn) [TCMDC-135016] was 10.14%. The value for `O=C(NCc1ccc(Cl)c(Cl)c1)c1cccc(C2CCCN(Cc3ccc4nc[nH]c4c3)C2)c1` (stereo not drawn) [TCMDC-133067] was -29.33%; that for `CC(C)(C)c1ccc(C(=O)Nc2ccc(NC(=O)c3ccc([N+](=O)[O-])o3)cc2)cc1` [TCMDC-123733] was -4.108%.

For the compound `O=C(/C=C/c1ccc(Cl)c(Cl)c1)NCCCCCN1CCC(NC(=O)Nc2ccc(F)c(Cl)c2)CC1` [TCMDC-135720], the “% Inhibition” value is listed as -54.39%. The value for `COc1ccc2nc3cc(Cl)ccc3c(NCCCCN)c2c1` [TCMDC-137526] was 92.71%. The value for `COc1cc(C(C)C)ccc1C1CCN(CCCCNC(=O)c2ccc(NC(=O)c3ccc(Cl)cc3)cc2)CC1` [TCMDC-138403] was 115.5%. The value for `CCCC(CNCc1cccc(OC(F)(F)F)c1)CNc1cc(=O)c2ccccc2[nH]1` (stereo not drawn) [TCMDC-139429] was 83.68%; that for `COc1ccc(-n2nc(C(=O)NCCC3=CCCCC3)c3ccccc3c2=O)cc1` [TCMDC-123609] was 10.78%; that for `Cc1cccc(CN2CCN(c3ncc(C(=O)NC4CC4)cc3Cl)CC2)c1` [TCMDC-134604] was 4.534%. As for `CC1(C)N=C(N)N=C(N)N1c1cc(Cl)c(Cl)cc1Cl` [TCMDC-124503], the “% Inhibition” value turned out to be -35.38%. Take `COc1cc(NC(=O)c2ccc(-c3ccc(C(C)=O)cc3)s2)ccc1OCCN1CCCC1` [TCMDC-138864]: the “% Inhibition” value was -4.371%. The value for `O=C(/C=C/c1ccc([N+](=O)[O-])cc1)N1CCC(NS(=O)(=O)c2ccc(F)cc2)CC1` [TCMDC-139441] was 26.45%; that for `CN(CCCc1c[nH]c2ccccc12)CCC1CCC(NC(=O)/C=C/c2ccc(Cl)c(Cl)c2)CC1` (stereo not drawn) [TCMDC-139449] was -10.77%.

As for `Cc1nc2ccc(S(=O)(=O)Nc3ccc(C(=O)N[C@@H](CCC(=O)O)C(=O)O)cc3)cc2c(=O)[nH]1` [TCMDC-137978], the “% Inhibition” value was -10.92%.

As to `O=S(=O)(c1cccc2cccnc12)N1CCN(C2CCCCC2)CC1` [TCMDC-123840], the “% Inhibition” value was 8.014%. The value for `COc1cc(Nc2ncnc3cc(OC)c(OC)cc23)cc([N+](=O)[O-])c1` [TCMDC-138138] was 82.08%. For the compound `NCc1ccc(-c2ccccc2CNC2CCN(Cc3ccccc3)CC2)cc1` [TCMDC-140468], the “% Inhibition” value is recorded as 88.27%.

Take `Cc1nc2ccc(Nc3nccc(-c4c(-c5cccc(NC(=O)c6c(F)cccc6F)c5)nn5ccccc45)n3)cc2nc1C` [TCMDC-135906]: the “% Inhibition” value was -53.2%.

Turning to `O=C(N[C@@H](Cc1ccccc1)C(=O)NCCN1CCOCC1)c1ccc(O)c(-c2ccc(Cl)c(Cl)c2)c1` [TCMDC-140851], the “% Inhibition” value stood at 14.71%. Regarding `Cc1cc(NC(=O)Nc2ccc3sccc3c2)c2ccccc2n1` [TCMDC-138970], the “% Inhibition” value is 36.17%. With `Cc1cc2nc(-c3ccc(/C=C/C(=O)NCc4ccc(Cl)c(Cl)c4)cc3)[nH]c2cc1C` [TCMDC-140437], the “% Inhibition” value is 1.168%. The value for `O=C(Cc1cccc(Cl)c1)Nc1cccc(-c2c[nH]c3nc(Nc4ccccc4)ncc23)c1` [TCMDC-134679] was 29.34%; that for `O=C(Nc1ccc(CCNCCCc2ccccc2)cc1)Nc1ccc(Cl)c(Cl)c1` [TCMDC-140703] was 18.38%; that for `O=C(Nc1cccc(-c2csc(-c3ccccc3)n2)c1)c1cccs1` [TCMDC-123904] was 22.98%. As to `COc1ccc(Oc2ccc(Nc3ccnc4ccc(C(F)(F)F)cc34)cc2)cc1OC` [TCMDC-138310], the “% Inhibition” value came out at -11.17%.

Regarding `CC(C)OC(=O)c1cccnc1SCC(=O)Nc1ccc(C(F)(F)F)cc1Cl` [TCMDC-123575], the “% Inhibition” value was -93.91%. The value for `CC(C)(C)N1CCC(N(Cc2ccc(-c3ccc(C(F)(F)F)cc3)cc2)C(=O)Cn2c(CCc3cccc(F)c3F)cc(=O)c3cccnc32)CC1` [TCMDC-136011] was 120.6%; that for `CC1CCN(c2nc(C(=O)Nc3cccc4c3CCCC4)c(C(C)C)s2)CC1` [TCMDC-134662] was 11.59%.

On to `CCN1CCN(CCCNc2c3ccc(Cl)cc3nc3ccc(O)cc23)CC1` [TCMDC-137583], for which the “% Inhibition” value is given as 70.77%.

Consider `OC(CNC1CCCCC1)Cn1c2ccccc2c2ccccc21` (stereo not drawn) [TCMDC-124168], for which the “% Inhibition” value worked out at 90.81%. In the case of `COc1ccc2nccc([C@@H](O)CN3CCC(NC(=O)c4ccc(C5(C(F)(F)F)N=N5)cc4)CC3)c2c1` [TCMDC-141324], the “% Inhibition” value is -7.709%. `NC(Cc1cccc(I)c1)C(=O)NCC1CCCO1` (stereo not drawn) [TCMDC-141273]: the “% Inhibition” value is given as -21.09%.
